The values that follow come from ChEMBL document CHEMBL3988442, “University of Dundee, Small-Polar-MMV Screening Library” (2021).

The assay in a line: In vitro enzyme assay to detect hydrolysis of chlorophenol red-beta-D-[…] directly proportional to the number of Toxoplasma stably expressing beta-galactosidase. The class given is functional, organism-based, Toxoplasma gondii. The arrangement: scale not given: in the data most compounds retested in dose-response had high values.

The whole screen tested about 85,000 compounds, of which about 440 (0.52%) showed an effect of 50% or more. What follows is part of a selection rich in strong results, with near analogues and random picks from the rest.

For the molecule `CN(C)c1cc(CNC(=O)c2nccnc2N)ccn1`, the “Percent Effect” value (50 µM) is on record as 58.76%.

For `CSc1ccc(CNC(=O)C(C)O)cc1` (stereo unspecified), the “Percent Effect” value (50 µM) is reported as -1.798%.

Take `COc1ccc(CN(C)C(=O)CCNC(C)=O)cc1F`: for the setting “50 µM”, the “Percent Effect” value was -5.409%.

Consider `CCCC(O)CNS(=O)(=O)c1cc(F)cc(F)c1` (stereo unspecified), for which, for the setting “50 µM”, the “Percent Effect” value stood at -5.662%.

For the molecule `COCCn1ccnc1CN(C)[C@H]1COC[C@@H]1O`, where the note is “50 µM”, the “Percent Effect” value is recorded as -5.172%.

For `O=C(NCCCN1CCCC1=O)c1ccc(-n2ccc3ccccc32)s1`, the “Percent Effect” value (10 µM) was 17.83%.

`COc1c(CNC2(c3noc(C)n3)CCC2)c(C(C)C)nn1C.Cl`: the “Percent Effect” value (10 µM) was 11.38%.

Regarding `CCN(CC)c1nc(C)cc(C(=O)Nc2cnn(CC)c2)n1`, the “Percent Effect” value (10 µM) is -30.04%.

`CC(=O)Nc1ncc(S(=O)(=O)Nc2cccc(O)c2)s1`: the “Percent Effect” value (10 µM) was found to be 62.29%.

Consider `CC(=O)Nc1cccc([C@H]2C[C@@H](NC(C)=O)CCO2)c1`, for which, under “10 µM”, the “Percent Effect” value is reported as -4.369%.

Consider `CCn1nc2c(cc1=O)CN(c1ncnc3sccc13)CC2`, for which the “Percent Effect” value (10 µM) came out at 58.75%.

As to `CC(C)c1ccn(C)n1`, the “Percent Effect” value (50 µM) is on record as 1.261%.

As for `Cc1nc(N2CCN(C(=O)C3CC3)CC2)c2c(n1)c(C)nn2C`, the “Percent Effect” value (10 µM) is on record as 0.4782%.

As to `O=C(Cc1cccs1)N1CCNCC1`, the “Percent Effect” value (50 µM) is listed as 1.272%.

On to `CN1C(=O)c2ccc(C(=O)N(Cc3cnn(C)c3)C3CC3)cc2C1=O`, for which the “Percent Effect” value (10 µM) was -5.009%.

As for `CCCNC(=O)C1=NN(C)C(=O)CC1`, the “Percent Effect” value (50 µM) came out at -13.89%.

`Cc1ccc(-n2ncc3c2CCCC3N)cc1C` (stereo unspecified): the “Percent Effect” value (10 µM) is listed as 16.25%.

As to `NC(=O)C(Cc1ccccc1)NS(=O)(=O)Cc1ccccc1F` (stereo unspecified), for the setting “10 µM”, the “Percent Effect” value is -5.639%.

Regarding `Cc1cc(C(=O)N(C)Cc2cccs2)nc(N2CCCC2)n1`, for the setting “10 µM”, the “Percent Effect” value was 6.801%.

As for `COc1ccccc1CC#N`, the “Percent Effect” value (50 µM) is listed as 14.35%.

`Cc1noc(CCCNC(=O)c2ccon2)n1`: where the note is “50 µM”, the “Percent Effect” value is reported as 62.73%.

With `Cc1cc(C(=O)N2CCN(c3nc4c(C(C)C)cccc4s3)CC2)no1`, the “Percent Effect” value (10 µM) is given as 14.68%.

With `Cc1cc(C(=O)NCc2cccn2C)nn1C`, the “Percent Effect” value (10 µM) amounted to 1.66%.

In the case of `CCCn1c(N2CCCC2)nc2c(C)nn(C)c2c1=O`, for the setting “10 µM”, the “Percent Effect” value was found to be 74.14%.

As for `Cc1[nH]/c(=N\C(=O)c2csc(NC3CCCC3)n2)sc1C`, the “Percent Effect” value (10 µM) was 89.34%.

In the case of `CC(C)N1CCC(c2n[nH]cc2-c2ccnc(N)c2)C1` (stereo unspecified), where the note is “10 µM”, the “Percent Effect” value is on record as 18.38%.

With `O=C(NCCNc1ncccn1)C1CC(=O)N(Cc2ccco2)C1` (stereo unspecified), the “Percent Effect” value (10 µM) amounted to 18.03%.

`O=C(NCCNc1ncccn1)C1CC(=O)N(Cc2ccccn2)C1` (stereo unspecified): under “10 µM”, the “Percent Effect” value was determined as 66.32%.

With `NS(=O)(=O)CC1CCN(C(=O)Nc2ccccc2)CC1`, the “Percent Effect” value (50 µM) worked out at 13.92%.

On to `CC1CCN(C(=O)Cn2cncc(Br)c2=O)CC1`, for which, under “50 µM”, the “Percent Effect” value is listed as 8.773%.

In the case of `O=C(Cn1cc(Cl)cn1)N1CCCC(c2ccn[nH]2)C1` (stereo unspecified), the “Percent Effect” value (10 µM) was -16.77%.

On to `O=C(Nc1ccncc1)NC1CCN(c2ccccc2OC(F)F)C1` (stereo unspecified), for which the “Percent Effect” value (10 µM) is listed as 74.41%.

As to `Cc1ccccc1CC(=O)NCC(F)(F)F`, the “Percent Effect” value (50 µM) is listed as -13.95%.

As for `CC(=O)Nc1ccc(-n2cncn2)nc1`, the “Percent Effect” value (50 µM) is on record as -6.105%.

With `O=C(c1ccc(-c2ccc(O)nc2)s1)N1CCCCC1`, the “Percent Effect” value (10 µM) was 53%.

As to `CN(C)C(=O)CNC(CC(F)(F)F)c1ccc(F)cc1` (stereo unspecified), the “Percent Effect” value (10 µM) is given as 4.779%.

In the case of `COc1c(C)cnc(CNC(=O)NC2CC2)c1C`, the “Percent Effect” value (50 µM) stood at 8.679%.

With `NCCC(=O)Nc1ccccc1`, for the setting “50 µM”, the “Percent Effect” value was determined as 99.48%.

As for `CCCc1nc2c(c(C)c(C)n2Cc2ccccn2)c(N)c1CC`, the “Percent Effect” value (10 µM) is given as 74.72%.

`Nc1cccnc1NCc1cccnc1`: the “Percent Effect” value (50 µM) came out at 56.86%.

Regarding `COCCNC(=O)NC(C)CCc1ccc(O)cc1` (stereo unspecified), under “50 µM”, the “Percent Effect” value is -3.348%.

Regarding `Cc1cc(C)n(-c2nc(NCCCO)c3c4c(sc3n2)CCCC4)n1`, the “Percent Effect” value (10 µM) is listed as 81.16%.

In the case of `CC(=O)Nc1ncc(S(=O)(=O)N2CCN(C3CCCCC3)CC2)s1`, the “Percent Effect” value (10 µM) is -4.699%.

Turning to `O=C(c1ccc(COc2ccc(Cl)cc2)o1)N1N=CCC1(O)C(F)(F)F` (stereo unspecified), where the note is “10 µM”, the “Percent Effect” value amounted to 95.68%.

Take `CCOCCCNC(=O)c1nnn(Cc2ccccc2)c1OC`: where the note is “10 µM”, the “Percent Effect” value was 43.16%.

Consider `COc1ccccc1CC1CCCN(C(=O)c2cc[nH]n2)C1` (stereo unspecified), for which the “Percent Effect” value (10 µM) amounted to 4.307%.

In the case of `CCCc1nc(NCCCOC)c2c(n1)c(C)nn2CC`, the “Percent Effect” value (10 µM) is listed as 90.71%.

In the case of `NCCCn1nc2ccccn2c1=O`, the “Percent Effect” value (50 µM) is listed as 7.053%.

Consider `COC[C@H]1CCC[C@H]1NC(=O)CCn1cncn1`, for which, where the note is “50 µM”, the “Percent Effect” value is listed as 1.07%.

On to `CN(C)Cc1nnc(-c2ccccc2)o1`, for which the “Percent Effect” value (50 µM) turned out to be 4.493%.

For the molecule `CCN1CCCC1CNC(=O)CN(C)S(C)(=O)=O` (stereo unspecified), for the setting “50 µM”, the “Percent Effect” value was -8.865%.

`C[C@@H]1CN(C(=O)c2csc(CN(C)C)n2)C[C@]1(C)O`: the “Percent Effect” value (50 µM) is recorded as 11.61%.

Take `COCC(=O)N1CCN(c2ncnc3cccc(F)c23)CC1`: under “10 µM”, the “Percent Effect” value was found to be -5.192%.

Take `Cc1[nH]c2ccccc2c1-c1ccnc(NCCN2CCOCC2)n1`: the “Percent Effect” value (10 µM) was found to be -5.812%.

As to `CCNc1cccc(OC)c1`, the “Percent Effect” value (50 µM) was -5.589%.

`c1ccc(Nc2nccs2)nc1`: where the note is “50 µM”, the “Percent Effect” value is recorded as -28.74%.

Turning to `CCNC(=O)C1CCN(C(=O)Cc2cccc(O)c2)C1` (stereo unspecified), under “50 µM”, the “Percent Effect” value stood at -5.389%.

For the molecule `Cc1cc(C)cc(-n2ncc3c2CCCC3N)c1` (stereo unspecified), the “Percent Effect” value (10 µM) is reported as 16.38%.

Consider `CCOC(CNC(=O)c1ccnn1C)c1ccccc1` (stereo unspecified), for which, where the note is “50 µM”, the “Percent Effect” value was -0.4622%.

Take `CCc1nc(NCCCn2cccn2)c2c(n1)c(C)nn2CC`: the “Percent Effect” value (10 µM) was 14.75%.

Regarding `NCC(c1ccccc1)N1CCc2sccc2C1` (stereo unspecified), for the setting “10 µM”, the “Percent Effect” value worked out at -0.2514%.
